Compounds with a hit are over-represented: about 8.1% of the library has one in this group of screens.
Gal4-VP16 FLuc: inhibits Gal4-VP16 luciferase reporter, ROR gamma counter-screen | Potency, µM (highest dose often 53.6 µM), without a hit: top-dose activity, negative = inhibition, most hits filed as inhibitors | Drosophila S2 Gal4-VP16 UAS-luciferase, luminescence, 20 h | hit rate 3.5% among 310,000 | AID 2546;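 also: Gal4-VP16 expression switched on by copper sulfate through the metallothionein promoter; % is scaled to controls: 0 for no effect and ±100 for the full control effect; nearly all actives have a fitted effect of over 50% in size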
ClpP mod: qHTS Assay for Activators of ClpP; ATP-dependent Clp protease proteolytic subunit (Bacillus subtilis (strain 168)), P80244; purified B. subtilis ClpP, FRET peptide cleavage, 20 min; Potency, µM (titrated, usually from 57.5 µM), without a hit: at the highest dose activity change, negative = active; hit rate 1.9% among 340,000; active = well fitted falling curve with a large enough effect; inconclusive = small, poorly fitted or top-dose-only effect; inactive = no such curve, though single readings can be large or run the other way; also: the source files actives as falling curves though it sought activators and does not explain the sign; nearly all actives have a fitted effect of over 65% in size
Target sequence (P80244 whole entry, looked up): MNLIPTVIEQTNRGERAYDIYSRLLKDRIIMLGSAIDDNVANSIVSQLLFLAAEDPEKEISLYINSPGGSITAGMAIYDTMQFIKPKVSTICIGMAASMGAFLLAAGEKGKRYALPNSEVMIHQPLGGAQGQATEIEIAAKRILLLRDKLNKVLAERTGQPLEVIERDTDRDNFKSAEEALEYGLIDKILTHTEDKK
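ClpP 10 microg/mL final, pH 8 Tris/KCl buffer with BSA, glycerol, Tween-20; compound pinned in; FRET-FV substrate; RT 20 min; Ex320/Em430; ΔFRET vs ADEP 5.8 microM, DMSO, no enzyme.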
RORg inh: ROR gamma (mouse) transcription inhibition. Drosophila S2 Gal4-RORgamma UAS-luciferase reporter, 20 h. Potency, µM (series often up to 53.6 µM), for the others: at the top dose activity change, negative = inhibition, usual class: inhibitors. hit rate 5.4% among 310,000. AID 2551; also: % is scaled to controls: 0 for no effect and ±100 for the full control effect; nearly all actives have a fitted effect of over 60% in size
Target sequence (P51450 whole entry, looked up, the tested form may be a part): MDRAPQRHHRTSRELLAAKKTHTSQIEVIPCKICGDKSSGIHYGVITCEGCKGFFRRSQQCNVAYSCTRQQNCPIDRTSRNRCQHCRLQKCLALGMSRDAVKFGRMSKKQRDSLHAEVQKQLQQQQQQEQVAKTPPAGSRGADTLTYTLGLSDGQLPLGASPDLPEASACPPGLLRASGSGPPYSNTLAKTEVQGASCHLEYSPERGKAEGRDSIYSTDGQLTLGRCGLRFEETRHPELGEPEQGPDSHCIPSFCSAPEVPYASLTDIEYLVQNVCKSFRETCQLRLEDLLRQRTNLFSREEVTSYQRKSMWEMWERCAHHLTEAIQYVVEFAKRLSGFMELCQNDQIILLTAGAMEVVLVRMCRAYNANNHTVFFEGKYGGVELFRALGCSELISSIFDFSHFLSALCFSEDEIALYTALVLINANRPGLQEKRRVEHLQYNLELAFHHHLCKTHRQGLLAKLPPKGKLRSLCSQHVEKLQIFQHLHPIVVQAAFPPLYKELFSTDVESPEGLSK
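In this cell-based reporter format, copper sulfate (700 uM final) drives Gal4–ROR gamma fusion expression from a metallothionein promoter in Drosophila Schneider cells; compounds preincubated 1 hr, reporter read after 20 hr at ambient temperature.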
PINK1 modulator: changes PINK1 expression; AID 624263; hit rate 0.2% among 410,000; PINK1 immunofluorescence, high-content cytometry, 24 h; Potency, µM (series often up to 76.6 µM), inactives show top-dose activation (PINK1 increase), actives largely listed as activators; active = well fitted activation curve with a large enough effect; inconclusive = small, poorly fitted or top-dose-only effect; cell line not stated here; also: % of control where 0% means no effect; nearly all actives have a fitted effect of over 65% in size
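Compound titrations (5 concentrations, 24 h) on a stable cell line; DMSO and CCCP controls. Endpoint: fixed-cell PINK1 immunofluorescence with mitochondrial, cell and nuclear markers, scanned by microplate cytometer.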
Epigenetic derep: derepresses silenced GFP reporter in murine cells | hit rate 0.2% among 280,000 | murine LDR cells, GFP reporter derepression, 30 h | AID 1865 | Potency, µM (top dose mostly 53.9 µM), for inactives: at the top dose GFP activation, usual class: activators; also: % of control where 0% means no effect; nearly all actives have a fitted effect of over 60% in size
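Murine LDR cells carrying a silenced, genomically integrated CMV-driven GFP reporter were exposed to compound for 30 hours at 37 C. After PBS washes, GFP-positive cells (20–120 um objects) were counted by laser-scanning microplate cytometry.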
Sfp inh: blocks B. subtilis Sfp PPTase activity; AID 1490; Biochemical Sfp PPTase activity, qHTS; hit rate 3.5% among 310,000; Q9F4F7; Potency, µM, inactives show largest response in the series, negative = inhibition, usual class: inhibitors;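 also: the enzyme is Sfp with the accession as filed and its product quenches rhodamine fluorescence; 0% = enzyme reaction without inhibitor and -100% = no enzyme wells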
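After 15 min at room temperature with compound, 15 nM Sfp received 5 uM rhodamine-CoA plus 12.5 uM BHQ-2-ybbR (50 mM Hepes pH 7.6, 10 mM MgCl2). Rate came from the fluorescence difference over 30 min, ex 525/em 598 nm.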
Starred values were filed as active, the others as inactive; [ ] = another dose, or the depositor's remark. Unless noted, calls follow the shape of the dose curve; as a rule, active = well fitted curve in the direction sought with a large enough effect; inconclusive = small, poorly fitted or top-dose-only effect, or another doubt; inactive = no such curve, though single readings can be large; an effect the other way counts as inactive or inconclusive. Potency is read from the fitted curve at half-maximal effect.

How did CCOc1cc(CNC(=O)c2ccccc2NC(=O)c2nsc3ccccc23)ccc1OC do in these assays?
ClpP mod: -10%; PINK1 modulator: 6%; Epigenetic derep: 13%

What do the screens show for `C[n+]1ccc(/C=C/c2ccc3c(c2)OCO3)c2ccccc21`?
ClpP mod: -1%; PINK1 modulator: 0%

What do the screens show for `O=S(=O)(NCc1ccccn1)c1cccc2nsnc12`?
Gal4-VP16 FLuc: inconclusive; ClpP mod: 1%; RORg inh: 7.9µM*; PINK1 modulator: 0%; Epigenetic derep: 7%; Sfp inh: -16%

What do the screens show for `Cc1ccc(OCC(=O)Nc2ccc(OCc3cc(=O)n4ccsc4n3)cc2)cc1`?
ClpP mod: -1%; PINK1 modulator: 4%; Epigenetic derep: -4%

Results for CCOC(=O)c1c(NC(=O)c2ccc(Cl)s2)sc(C)c1C ?
Gal4-VP16 FLuc: 0%; ClpP mod: -2%; RORg inh: 2%; PINK1 modulator: 2%; Epigenetic derep: 1%; Sfp inh: 13%

What do the screens show for `CC(C)CNc1nnnc2c1sc1nc(N3CCOCC3)c3c(c12)CC(C)(C)SC3`?
Gal4-VP16 FLuc: 4%; ClpP mod: -1%; RORg inh: 35%; PINK1 modulator: 0%; Epigenetic derep: -1%; Sfp inh: 9%

What do the screens show for `S=c1[nH]nc(-c2cc(-c3ccccc3)n[nH]2)n1/N=C/c1ccc(Cl)cc1`?
Gal4-VP16 FLuc: inconclusive; RORg inh: inconclusive; PINK1 modulator: 4%; Epigenetic derep: 1%; Sfp inh: -5%

How did O=C(Nc1nnc(-c2ccc(Cl)s2)o1)C1CC1 do in these assays?
Gal4-VP16 FLuc: -7%; RORg inh: -2%; PINK1 modulator: 2%; Epigenetic derep: inconclusive; Sfp inh: 5%

What do the screens show for `COc1cc(-c2nc3ccc4ccccc4c3c3c2CCC3)cc(OC)c1OC`?
Gal4-VP16 FLuc: 22µM*; ClpP mod: 25µM*; RORg inh: 5.6µM*; PINK1 modulator: -1%; Epigenetic derep: 0%; Sfp inh: inconclusive

How did O=C(CN1Cc2ccccc2OC(c2ccsc2)C1)NCc1ccc2c(c1)OCO2 (stereo not drawn) do in these assays?
PINK1 modulator: -1%

How did Cc1cccc(CNC(=O)c2cnn(-c3nccc(-c4cccs4)n3)c2C2CC2)n1 do in these assays?
PINK1 modulator: -1%

Results for Cc1nc2ccccn2c1C(=O)N/N=C/c1ccc(CNC(=O)C(=O)Nc2ccccc2)o1 ?
Gal4-VP16 FLuc: 1%; ClpP mod: -7%; RORg inh: 25%; PINK1 modulator: 16%; Epigenetic derep: -2%; Sfp inh: 5%

How did O=C(O)CCCCCn1c(SCC(=O)c2ccc(O)c(O)c2)nc2ccsc2c1=O do in these assays?
Gal4-VP16 FLuc: -6%; ClpP mod: 7.9µM*; RORg inh: -5%; PINK1 modulator: 3%; Epigenetic derep: 0%; Sfp inh: -13%

What do the screens show for `CCCOc1ccccc1C(=O)Nc1nc2c(s1)CCCC2`?
ClpP mod: 30%; PINK1 modulator: 6%; Epigenetic derep: 0%

How did CCCCN1CNC(=S)N(CCc2ccccc2)C1 do in these assays?
Gal4-VP16 FLuc: 4.5µM*; ClpP mod: -6%; RORg inh: 2.8µM*; PINK1 modulator: 0%; Epigenetic derep: 0%; Sfp inh: 3%

How did Nc1ccc2nc(-c3ccccn3)[nH]c2c1 do in these assays?
Gal4-VP16 FLuc: inconclusive; ClpP mod: 32µM*; RORg inh: 20µM*; PINK1 modulator: 18%; Epigenetic derep: inconclusive; Sfp inh: 5%

What do the screens show for `CCCn1c(C(C)Nc2nc(-c3ccc(C)cc3)cs2)nc2ccccc21` (stereo not drawn)?
Gal4-VP16 FLuc: 18µM*; ClpP mod: -3%; RORg inh: 5.6µM*; PINK1 modulator: 2%; Sfp inh: -9%

What do the screens show for `O=[N+]([O-])c1ccc(O)c(/C=N/Nc2ccccc2Cl)c1`?
Gal4-VP16 FLuc: inconclusive; RORg inh: inconclusive; PINK1 modulator: inconclusive; Epigenetic derep: -3%; Sfp inh: 8%

How did NS(=O)(=O)c1ccc(NC(=S)NC2CCCC2)cc1 do in these assays?
Gal4-VP16 FLuc: 2%; ClpP mod: 1%; RORg inh: -8%; PINK1 modulator: 3%; Epigenetic derep: 1%; Sfp inh: 10µM*

Results for COc1cc(CNC(=O)c2cnn(-c3ncc4c(n3)-c3ccccc3CC4)c2C)cc(OC)c1OC ?
PINK1 modulator: 0%

Results for CC1=C/C(=N\NC(=O)c2ccccc2)CC1 ?
Gal4-VP16 FLuc: inconclusive; RORg inh: 13µM*; PINK1 modulator: 2%; Epigenetic derep: 0%; Sfp inh: 12%

What do the screens show for `Cc1cccn2c(=O)c3cc(C(=O)O)n(C)c3nc12`?
Gal4-VP16 FLuc: 4%; ClpP mod: 32µM*; RORg inh: -20%; PINK1 modulator: -2%; Epigenetic derep: 0%; Sfp inh: -3%

How did CCOC(=O)c1sc(N2N=C(C)/C(=C\c3ccc(OCC(=O)OC)cc3)C2=O)nc1C do in these assays?
Gal4-VP16 FLuc: inconclusive; ClpP mod: 1%; RORg inh: 8.9µM*; PINK1 modulator: 5%; Epigenetic derep: -1%; Sfp inh: -14%

What do the screens show for `CCn1c(CNC(=O)c2ccc(OC)cc2)nnc1SCC(=O)Nc1ccc(OC)cc1`?
ClpP mod: 1%; PINK1 modulator: 1%; Epigenetic derep: 0%

How did CCOC(=O)CN1C(=O)S/C(=C\c2ccc(-c3ccc(C(=O)O)c(Cl)c3)o2)C1=O do in these assays?
Gal4-VP16 FLuc: 9%; ClpP mod: -26%; RORg inh: -24%; PINK1 modulator: 0%; Sfp inh: 50µM*

How did Cc1ccc(S(=O)(=O)CNC(=S)c2ccc3ccccc3c2)cc1 do in these assays?
Gal4-VP16 FLuc: inconclusive; ClpP mod: -4%; RORg inh: 11µM*; PINK1 modulator: 4%; Epigenetic derep: 6%; Sfp inh: 56µM*

How did C/C(Cn1nc([N+](=O)[O-])cc1C)=N\NC(=O)COc1ccccc1[N+](=O)[O-] do in these assays?
Gal4-VP16 FLuc: inconclusive; ClpP mod: 0%; RORg inh: 2%; PINK1 modulator: 1%; Epigenetic derep: 8%; Sfp inh: 15%
